# Data: paper PMC7862700, “An all-to-all approach to the identification of sequence-specific readers for epigenetic DNA modifications on cytosine”
# What was measured:
# Experiment in all cases: DAPPL (digital affinity profiling via proximity ligation, sequencing); 10 mM Tris-HCl pH 7.5, 50 mM NaCl, 1 mM DTT, 4% glycerol, room temperature, 30 min; GST-TFs on glutathione beads, 16-mer random dsDNA library, 0.1% formaldehyde crosslink after washing; high values mean tight binding
# Conditions in all cases: protein: recombinant; tags: N-terminal GST; dsDNA, one strand shown
# FLI1 = molecular target: T1, FLI1 (Homo sapiens, UniProt Q01543 1-452)
# T1 sequence: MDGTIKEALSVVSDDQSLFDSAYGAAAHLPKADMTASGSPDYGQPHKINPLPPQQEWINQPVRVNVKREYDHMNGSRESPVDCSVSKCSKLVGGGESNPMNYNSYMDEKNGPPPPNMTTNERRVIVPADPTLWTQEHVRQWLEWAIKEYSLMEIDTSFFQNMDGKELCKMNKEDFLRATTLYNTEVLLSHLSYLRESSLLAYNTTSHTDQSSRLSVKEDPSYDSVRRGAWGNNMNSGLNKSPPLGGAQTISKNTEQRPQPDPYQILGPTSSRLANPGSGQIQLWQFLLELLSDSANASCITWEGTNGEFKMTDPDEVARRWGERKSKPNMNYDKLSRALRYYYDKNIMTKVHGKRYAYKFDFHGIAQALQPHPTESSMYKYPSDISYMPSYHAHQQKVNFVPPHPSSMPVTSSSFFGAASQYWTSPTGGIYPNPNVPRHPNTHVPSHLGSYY
# How it was run: (§1)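 Sequencing on an Illumina NextSeq500 followed washing, crosslinking with 0.1% formaldehyde, proximity ligation (BsaI/T4 ligase, 1 h, 37 °C) and PCR amplification of pools that had been incubated for 30 min at room temperature with 200 nmole of a random double-stranded 16-mer DNA library in Tris/NaCl/DTT/glycerol buffer. Each pool held DNA-barcoded human transcription factors, expressed in yeast as GST fusions and captured on glutathione beads, plus a tag-only sample. Binding signal is a hexamer's read frequency for a factor divided by its frequency in the tag-only sample.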
# ELK1 = molecular target: T2, ELK1 (Homo sapiens, UniProt P19419 1-428)
# T2 sequence: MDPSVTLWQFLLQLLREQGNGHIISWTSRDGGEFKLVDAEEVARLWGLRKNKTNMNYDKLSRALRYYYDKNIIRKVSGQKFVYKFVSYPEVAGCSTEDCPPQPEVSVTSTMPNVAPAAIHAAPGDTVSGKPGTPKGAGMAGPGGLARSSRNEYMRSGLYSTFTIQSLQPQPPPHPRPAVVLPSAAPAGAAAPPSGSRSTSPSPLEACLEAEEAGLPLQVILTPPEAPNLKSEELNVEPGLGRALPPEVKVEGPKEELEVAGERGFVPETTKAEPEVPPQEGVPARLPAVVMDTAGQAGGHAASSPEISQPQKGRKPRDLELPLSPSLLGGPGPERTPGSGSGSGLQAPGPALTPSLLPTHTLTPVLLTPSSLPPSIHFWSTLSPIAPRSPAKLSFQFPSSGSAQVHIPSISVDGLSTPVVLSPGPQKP
# How it was run: as §1
# ERG = molecular target: T3, ERG (Homo sapiens, UniProt P11308 1-479)
# T3 sequence: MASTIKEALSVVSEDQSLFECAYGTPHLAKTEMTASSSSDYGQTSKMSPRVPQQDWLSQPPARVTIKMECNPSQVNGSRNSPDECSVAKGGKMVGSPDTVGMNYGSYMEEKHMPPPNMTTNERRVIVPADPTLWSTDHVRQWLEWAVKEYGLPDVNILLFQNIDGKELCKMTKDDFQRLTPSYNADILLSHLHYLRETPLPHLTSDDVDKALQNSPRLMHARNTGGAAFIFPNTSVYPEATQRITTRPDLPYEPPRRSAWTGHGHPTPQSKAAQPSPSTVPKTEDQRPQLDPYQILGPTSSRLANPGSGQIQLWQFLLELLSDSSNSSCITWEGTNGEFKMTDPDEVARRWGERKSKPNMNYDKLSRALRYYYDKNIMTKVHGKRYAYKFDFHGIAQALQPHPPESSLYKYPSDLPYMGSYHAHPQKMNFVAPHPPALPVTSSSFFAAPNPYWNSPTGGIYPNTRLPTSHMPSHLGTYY
# How it was run: as §1
# EHF = molecular target: T4, EHF (Homo sapiens, UniProt Q9NZC4 1-300)
# T4 sequence: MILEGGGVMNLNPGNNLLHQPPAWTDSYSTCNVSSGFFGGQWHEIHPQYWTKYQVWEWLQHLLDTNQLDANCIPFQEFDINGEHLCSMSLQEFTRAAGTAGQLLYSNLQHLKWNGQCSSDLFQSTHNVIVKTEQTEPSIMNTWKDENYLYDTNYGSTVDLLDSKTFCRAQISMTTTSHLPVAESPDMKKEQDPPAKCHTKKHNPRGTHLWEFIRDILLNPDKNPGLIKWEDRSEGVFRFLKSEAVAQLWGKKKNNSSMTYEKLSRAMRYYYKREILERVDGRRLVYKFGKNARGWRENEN
# How it was run: as §1
# SPI1 = SPI1 (Homo sapiens, UniProt P17947 1-270)
# How it was run: as §1
# SPIB = SPIB (Homo sapiens, UniProt Q01892 1-262)
# How it was run: as §1
# ELK3 = molecular target: T5, ELK3 (Homo sapiens, UniProt P41970 1-407)
# T5 sequence: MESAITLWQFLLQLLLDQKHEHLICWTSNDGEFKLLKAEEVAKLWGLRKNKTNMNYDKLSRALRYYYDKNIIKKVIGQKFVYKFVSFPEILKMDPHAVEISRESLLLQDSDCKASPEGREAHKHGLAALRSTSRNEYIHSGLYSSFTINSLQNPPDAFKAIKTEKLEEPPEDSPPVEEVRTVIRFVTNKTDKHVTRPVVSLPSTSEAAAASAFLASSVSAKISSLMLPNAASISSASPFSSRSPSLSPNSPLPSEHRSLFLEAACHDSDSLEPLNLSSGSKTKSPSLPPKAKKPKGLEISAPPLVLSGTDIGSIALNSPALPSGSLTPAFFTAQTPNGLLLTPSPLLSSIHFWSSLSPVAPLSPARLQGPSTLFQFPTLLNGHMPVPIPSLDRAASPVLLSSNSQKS
# How it was run: as §1
# FEV = molecular target: T6, FEV (Homo sapiens, UniProt Q99581 1-238)
# T6 sequence: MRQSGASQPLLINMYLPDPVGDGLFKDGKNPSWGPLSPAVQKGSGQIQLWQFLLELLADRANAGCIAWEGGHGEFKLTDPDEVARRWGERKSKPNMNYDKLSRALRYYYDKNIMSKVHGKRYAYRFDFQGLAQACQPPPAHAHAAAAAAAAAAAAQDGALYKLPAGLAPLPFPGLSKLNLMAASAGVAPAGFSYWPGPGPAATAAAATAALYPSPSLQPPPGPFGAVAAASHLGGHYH
# How it was run: as §1
# ETV5 = ETV5 (Homo sapiens, UniProt P41161 1-510)
# How it was run: as §1
# SPIC = molecular target: T7, SPIC (Homo sapiens, UniProt Q8N5J4 1-248)
# T7 sequence: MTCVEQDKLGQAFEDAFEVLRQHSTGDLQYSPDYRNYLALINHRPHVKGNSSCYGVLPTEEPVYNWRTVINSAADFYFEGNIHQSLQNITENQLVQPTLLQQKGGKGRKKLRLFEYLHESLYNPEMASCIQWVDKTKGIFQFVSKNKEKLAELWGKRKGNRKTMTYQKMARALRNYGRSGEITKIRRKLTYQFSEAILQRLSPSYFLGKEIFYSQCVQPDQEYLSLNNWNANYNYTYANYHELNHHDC
# How it was run: as §1
# ETV1 = ETV1 (Homo sapiens, UniProt P50549 1-477)
# How it was run: as §1
# ETV3L = molecular target: T8, ETV3L (Homo sapiens, UniProt Q6ZN32 1-361)
# T8 sequence: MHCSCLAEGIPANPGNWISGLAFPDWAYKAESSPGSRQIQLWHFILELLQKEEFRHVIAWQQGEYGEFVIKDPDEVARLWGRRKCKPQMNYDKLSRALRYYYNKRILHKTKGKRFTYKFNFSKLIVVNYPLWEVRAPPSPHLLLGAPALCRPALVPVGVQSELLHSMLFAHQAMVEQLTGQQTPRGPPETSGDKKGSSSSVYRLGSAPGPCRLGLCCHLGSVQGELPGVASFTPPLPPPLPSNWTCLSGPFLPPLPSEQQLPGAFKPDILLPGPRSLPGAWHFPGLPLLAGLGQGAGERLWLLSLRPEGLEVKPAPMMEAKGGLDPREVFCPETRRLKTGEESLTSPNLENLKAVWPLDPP
# How it was run: as §1
# ETS2 = molecular target: T9, ETS2 (Homo sapiens, UniProt P15036 1-469)
# T9 sequence: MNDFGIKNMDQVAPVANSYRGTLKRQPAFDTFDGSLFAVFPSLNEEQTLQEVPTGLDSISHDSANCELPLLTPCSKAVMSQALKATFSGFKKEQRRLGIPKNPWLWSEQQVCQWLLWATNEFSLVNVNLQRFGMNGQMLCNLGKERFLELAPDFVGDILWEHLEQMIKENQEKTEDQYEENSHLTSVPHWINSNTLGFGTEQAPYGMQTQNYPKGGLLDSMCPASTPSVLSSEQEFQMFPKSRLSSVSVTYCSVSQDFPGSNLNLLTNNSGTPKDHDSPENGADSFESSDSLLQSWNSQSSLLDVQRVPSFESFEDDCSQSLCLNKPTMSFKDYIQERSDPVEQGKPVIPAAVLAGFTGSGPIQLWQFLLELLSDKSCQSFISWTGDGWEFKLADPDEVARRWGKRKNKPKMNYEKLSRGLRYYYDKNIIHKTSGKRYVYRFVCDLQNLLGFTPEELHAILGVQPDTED
# How it was run: as §1
# SPDEF = molecular target: T10, SPDEF (Homo sapiens, UniProt O95238 1-335)
# T10 sequence: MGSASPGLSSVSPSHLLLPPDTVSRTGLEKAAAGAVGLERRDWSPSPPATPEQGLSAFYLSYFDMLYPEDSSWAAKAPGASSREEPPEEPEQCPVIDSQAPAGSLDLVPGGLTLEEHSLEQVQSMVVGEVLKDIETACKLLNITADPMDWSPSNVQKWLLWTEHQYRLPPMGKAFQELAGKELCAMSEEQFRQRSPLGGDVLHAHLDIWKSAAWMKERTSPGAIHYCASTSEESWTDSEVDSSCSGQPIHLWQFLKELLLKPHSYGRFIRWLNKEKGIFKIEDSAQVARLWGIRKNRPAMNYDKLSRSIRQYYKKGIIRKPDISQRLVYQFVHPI
# How it was run: as §1
# ETV3 = molecular target: T11, ETV3 (Homo sapiens, UniProt P41162-2 1-143)
# T11 sequence: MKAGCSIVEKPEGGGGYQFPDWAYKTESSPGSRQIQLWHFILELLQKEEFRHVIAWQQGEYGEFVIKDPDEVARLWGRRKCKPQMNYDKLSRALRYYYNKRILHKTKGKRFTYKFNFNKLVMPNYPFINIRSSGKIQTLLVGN
# How it was run: as §1
# ETV6 = ETV6 (Homo sapiens, UniProt P41212 1-452)
# How it was run: as §1
# Sequence of ETV6 (P41212 whole entry): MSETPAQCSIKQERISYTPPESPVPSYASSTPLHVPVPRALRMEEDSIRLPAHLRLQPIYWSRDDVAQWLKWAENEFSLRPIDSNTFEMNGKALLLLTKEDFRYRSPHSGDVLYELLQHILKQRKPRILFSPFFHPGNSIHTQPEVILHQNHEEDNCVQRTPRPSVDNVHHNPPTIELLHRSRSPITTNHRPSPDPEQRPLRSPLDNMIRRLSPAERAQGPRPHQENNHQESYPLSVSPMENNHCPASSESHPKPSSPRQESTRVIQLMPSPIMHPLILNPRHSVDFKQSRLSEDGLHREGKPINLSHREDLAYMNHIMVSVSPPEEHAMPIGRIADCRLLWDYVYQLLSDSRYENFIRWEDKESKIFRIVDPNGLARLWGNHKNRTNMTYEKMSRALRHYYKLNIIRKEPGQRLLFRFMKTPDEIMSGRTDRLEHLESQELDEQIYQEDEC
# Sequence of ETV5 (P41161 whole entry): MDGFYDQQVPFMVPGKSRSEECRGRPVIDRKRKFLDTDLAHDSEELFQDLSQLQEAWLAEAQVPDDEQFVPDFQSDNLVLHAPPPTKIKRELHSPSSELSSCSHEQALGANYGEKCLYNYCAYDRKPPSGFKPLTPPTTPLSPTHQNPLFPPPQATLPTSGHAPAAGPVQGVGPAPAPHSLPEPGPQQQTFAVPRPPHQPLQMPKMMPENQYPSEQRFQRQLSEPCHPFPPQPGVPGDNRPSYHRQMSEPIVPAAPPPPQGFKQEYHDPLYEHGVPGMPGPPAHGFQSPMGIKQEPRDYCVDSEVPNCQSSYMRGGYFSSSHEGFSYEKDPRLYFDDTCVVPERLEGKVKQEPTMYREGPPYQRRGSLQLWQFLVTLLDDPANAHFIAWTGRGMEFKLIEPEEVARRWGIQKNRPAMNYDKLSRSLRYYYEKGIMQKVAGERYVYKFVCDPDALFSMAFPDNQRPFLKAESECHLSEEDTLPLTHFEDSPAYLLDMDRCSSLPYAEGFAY
# Sequence of ETV1 (P50549 whole entry): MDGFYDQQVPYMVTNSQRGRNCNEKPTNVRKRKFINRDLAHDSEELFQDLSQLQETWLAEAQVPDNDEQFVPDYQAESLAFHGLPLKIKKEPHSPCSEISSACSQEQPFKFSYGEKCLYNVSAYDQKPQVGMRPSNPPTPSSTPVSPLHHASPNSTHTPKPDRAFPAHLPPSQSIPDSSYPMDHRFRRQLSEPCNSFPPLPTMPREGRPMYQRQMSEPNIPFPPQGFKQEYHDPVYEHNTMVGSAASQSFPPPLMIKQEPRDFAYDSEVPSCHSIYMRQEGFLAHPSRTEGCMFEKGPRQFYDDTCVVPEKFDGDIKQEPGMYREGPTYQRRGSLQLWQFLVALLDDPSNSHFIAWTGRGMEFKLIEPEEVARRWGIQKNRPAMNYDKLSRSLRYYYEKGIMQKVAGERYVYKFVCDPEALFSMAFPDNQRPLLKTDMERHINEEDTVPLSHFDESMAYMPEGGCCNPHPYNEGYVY
# Sequence of SPIB (Q01892 whole entry): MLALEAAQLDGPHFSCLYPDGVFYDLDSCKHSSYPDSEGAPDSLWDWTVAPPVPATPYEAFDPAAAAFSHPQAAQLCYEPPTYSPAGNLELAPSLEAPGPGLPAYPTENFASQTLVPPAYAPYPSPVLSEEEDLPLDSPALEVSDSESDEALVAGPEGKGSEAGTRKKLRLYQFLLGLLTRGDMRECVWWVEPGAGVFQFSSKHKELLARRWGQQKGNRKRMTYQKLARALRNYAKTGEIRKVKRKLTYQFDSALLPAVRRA
sequence,measurement,setting,value
AACGGA,binding signal,FLI1,"1.05 fold enrichment (6-mer frequency, TF over GST control)"
same,binding signal,ELK1,"1.08 fold enrichment (6-mer frequency, TF over GST control)"
same,binding signal,ERG,"1.18 fold enrichment (6-mer frequency, TF over GST control)"
same,binding signal,EHF,"1.13 fold enrichment (6-mer frequency, TF over GST control)"
same,binding signal,SPI1,"1.15 fold enrichment (6-mer frequency, TF over GST control)"
same,binding signal,SPIB,"1.07 fold enrichment (6-mer frequency, TF over GST control)"
same,binding signal,ELK3,"1.13 fold enrichment (6-mer frequency, TF over GST control)"
same,binding signal,FEV,"1.35 fold enrichment (6-mer frequency, TF over GST control)"
same,binding signal,ETV5,"1.1 fold enrichment (6-mer frequency, TF over GST control)"
same,binding signal,SPIC,"1.04 fold enrichment (6-mer frequency, TF over GST control)"
same,binding signal,ETV1,"1.11 fold enrichment (6-mer frequency, TF over GST control)"
same,binding signal,ETV3L,"1.01 fold enrichment (6-mer frequency, TF over GST control)"
same,binding signal,ETS2,"1.15 fold enrichment (6-mer frequency, TF over GST control)"
same,binding signal,SPDEF,"1.23 fold enrichment (6-mer frequency, TF over GST control)"
same,binding signal,ETV3,"1.08 fold enrichment (6-mer frequency, TF over GST control)"
same,binding signal,ETV6,"1.2 fold enrichment (6-mer frequency, TF over GST control)"
AGTGTA,binding signal,FLI1,"1.03 fold enrichment (6-mer frequency, TF over GST control)"
same,binding signal,EHF,"1.02 fold enrichment (6-mer frequency, TF over GST control)"
same,binding signal,SPI1,"1.24 fold enrichment (6-mer frequency, TF over GST control)"
same,binding signal,FEV,"1.01 fold enrichment (6-mer frequency, TF over GST control)"
same,binding signal,ETV5,"1.05 fold enrichment (6-mer frequency, TF over GST control)"
same,binding signal,SPIC,"1.19 fold enrichment (6-mer frequency, TF over GST control)"
same,binding signal,ETV6,"1.03 fold enrichment (6-mer frequency, TF over GST control)"
